The whole screen tested about 310,000 compounds, of which about 3,900 (1.3%) were called active.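 Rule for the calls: active = calcium-response B-score plate-corrected more than 3 library SD below zero, starting fluorescence within 5 deviations, no agonist response on first addition; inactive = the rest.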 Shown is part of a subset that was picked to be rich in actives.
Target: Mas-related G-protein coupled receptor member X1 (Homo sapiens) (UniProt Q96LB2)
Assay: blockade of BAM8-22-evoked MrgX1 calcium response – HEK293 cells, Fluo-4 calcium flux, primary screen (AID 588676);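 for B-score: peak minus trough fluorescence over baseline after final BAM8-22 challenge near maximal dose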
Details: Fluo-4, BAM8-22 antagonism, at 10 µM; stronger effect = lower value

Sequence of Mas-related G-protein coupled receptor member X1 (Homo sapiens) (Q96LB2 whole entry, looked up): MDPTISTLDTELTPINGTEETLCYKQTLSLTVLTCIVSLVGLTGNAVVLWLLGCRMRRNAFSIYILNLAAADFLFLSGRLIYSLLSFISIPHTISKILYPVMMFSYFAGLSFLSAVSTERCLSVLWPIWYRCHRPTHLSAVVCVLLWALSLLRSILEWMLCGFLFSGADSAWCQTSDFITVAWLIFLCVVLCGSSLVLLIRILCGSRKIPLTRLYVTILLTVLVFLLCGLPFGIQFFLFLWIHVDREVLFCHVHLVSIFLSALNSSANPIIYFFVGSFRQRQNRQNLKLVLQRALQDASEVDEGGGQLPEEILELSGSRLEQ

B-score, active:
Cc1cccc(-n2c(Cc3cc(=O)[nH]c(=O)[nH]3)nnc2SC(C)C)c1 -6.63
CCN(CC)CC(=O)Nc1nn(-c2ccccc2)nc1C(N)=O -7.03
COc1cccc2sc(N(CCCN(C)C)C(=O)C(c3ccccc3)c3ccccc3)nc12 -7.14
O=C(Cc1ccccn1)c1ccc(O)cc1O -4.66
CCc1ccc2nc3sc(C(=O)Nc4nnc(CC)s4)c(N)c3cc2c1 -7.06
C/C(=N\NC(=O)Cc1ccc(F)cc1)c1ccc(F)cc1 -8.25
C=CCOc1cccc(C2C(C(=O)c3ccc(C)o3)=C(O)C(=O)N2c2nnc(C)s2)c1 (configuration not stated) -4.61
CCN(C(=O)CSc1nnc2ccccn12)C1CCS(=O)(=O)C1 (configuration not stated) -5.04
O=S(=O)(c1ccc2ccccc2c1)N1CCN(S(=O)(=O)N2CCOCC2)CC1 -11.5
Cc1cc(C)cc(NC(=S)NCCc2c[nH]c3ccccc23)c1 -5.78
CN(C)S(=O)(=O)c1cccc(NC(=S)N/N=C/C(=O)c2ccccc2)c1 -6.77
CCOC(=O)c1c(NC(=O)CSc2cn(CC)c3ccccc23)sc2c1CCC2 -6.48
O=C(N/N=C/c1ccccc1O)C1CCCC1 -4.79
COc1ccc(CC(=O)Nc2nc(-c3ccc(F)c(F)c3)cs2)cc1OC -5.43

B-score, inactive:
CNC(=S)N/N=C/c1ccc(OCc2ccccc2)c(Br)c1
CCc1cc2c(NC3CCCC3)ncnc2s1
CN(CCc1ccccn1)C(=O)CCC1CCCN(Cc2ccccc2OC(F)F)C1 (configuration not stated)
Cc1cccc(OCC(O)Cn2c(N3CCCCC3)nc3c2c(=O)[nH]c(=O)n3C)c1 (configuration not stated)
C=CCn1c(=O)c2ccccc2n2c(SCC(=O)N3CCCc4ccccc43)nnc12
CCCOc1ccc(Cc2c(Cl)nc(SC)nc2NC)cc1
CCc1nn(-c2cc(Oc3cccc4ccccc34)nc(-c3ccccc3)n2)c(N)c1C#N
[O-][n+]1onc2c1CCc1[nH]c(-c3ccccc3)nc1-2
Cc1ccc(/C=N/NC(=S)Nc2cccc(S(=O)(=O)N(C)C)c2)o1
COc1cc(C)c(S(=O)(=O)N2CCOCC2)c(C)c1C
CCc1[nH]nc(C(=O)N2CCCC(CO)(Cc3ccc(F)cc3F)C2)c1C (configuration not stated)
CCOc1ccc(CN2CCC(n3nccc3NC(=O)C3CC3)CC2)cc1CO
CCC(=O)NCc1cc(-c2nn(C)c(=O)c3ccccc23)ccc1OC
CC1CC(C)CN(C(=O)CCNC(=O)Cn2cnc3ccccc3c2=O)C1 (configuration not stated)
Cc1cc(C)cc(C(=O)OCC(=O)NCCNC(=O)COC(=O)c2cc(C)cc(C)c2)c1
O=C(CSc1nc2ccc([N+](=O)[O-])cc2[nH]1)c1ccc(Cl)cc1
CCCCCCn1c(CN2CCCC(C)C2)nc2c1c(=O)n(C)c(=O)n2C (configuration not stated)
NS(=O)(=O)c1cc(C(=O)OCC(=O)NNC(=O)c2ccccc2)ccc1Cl
Cc1cccc(NC(=O)Cc2ccc(Br)cc2)n1
COc1cc(CC(=O)N2CCC(n3nccc3NC(=O)C3CC3)CC2)cc(OC)c1OC
Cc1cccc(CSc2ccc(-c3cccs3)nn2)c1
O=C(Nc1ccc(Cl)cc1)c1cc2nc(C3CC3)cc(C(F)(F)F)n2n1
CC(NCc1cccs1)C(=O)Nc1cc(Cl)cc(Cl)c1 (configuration not stated)
Cc1ccc(CN(CC(=O)NCC2CCCO2)S(=O)(=O)c2ccc(C)cc2)cc1 (configuration not stated)
CCCCCC1CCC(c2nnc(SCC(C)=O)o2)CC1 (configuration not stated)
C/C=C/C=C/C(=O)OCC(=O)Nc1ccc(Cl)cc1
O=C(COC(=O)/C=C/c1ccc(OC(F)F)cc1)NC1CCCCC1
O=C(Cn1ccc([N+](=O)[O-])n1)NCc1cccs1
Fc1ccccc1Cc1ccc(Cl)nn1
CCOc1ccc(C)cc1S(=O)(=O)NC1CCCCCC1
Cc1ccccc1NC(=O)CCOc1ccccc1
Cn1sc(=O)c2cc(S(=O)(=O)NC3CC3)ccc21
COc1ccc(/C(O)=C2\C(=O)C(=O)N(Cc3ccco3)C2c2ccc(OC)cc2OC)cc1 (configuration not stated)
Cc1ccc(Nc2cc(C)nc3c(C)ccc([N+](=O)[O-])c23)cc1
CCC(=O)NC(NCC1CCCO1)C(Cl)(Cl)Cl (configuration not stated)
COC(=O)c1cccnc1NC(=S)NC(C)C
O=C(COC(=O)c1cc(-c2cccs2)nn1-c1ccccc1)Nc1cc([N+](=O)[O-])ccc1Cl
CCOc1ccc(C(=O)NCCCN2CCCC2=O)cc1
Cc1c(S(=O)(=O)NC(C)c2ccccc2)c(=O)n(C)c(=O)n1C (configuration not stated)
Cc1ccc(C(=O)C(C)OC(=O)Cc2n[nH]c(=O)c3ccccc23)cc1C (configuration not stated)
Cc1nnc(SCc2cc(=O)[nH]c(N3CCN(Cc4ccccc4)CC3)n2)s1
CN(CC(=O)NCCN1CCOCC1)S(=O)(=O)c1ccc(F)cc1
CC(=O)Nc1ccc(NC(=O)COc2ccc(S(=O)(=O)NC(C)c3ccccc3)cc2)cc1 (configuration not stated)
O=C(Nc1cccc(-c2nc3ccccc3[nH]2)c1)c1ccc(C(=O)Nc2cccc(-c3nc4ccccc4[nH]3)c2)cc1
Cc1cc(N2C(=O)C(O)=C(C(=O)c3ccc(C)o3)C2c2ccc(OCc3ccccc3)cc2)no1 (configuration not stated)
O=C(NCCN1CCOCC1)c1ccc(/C=C2\Sc3ccccc3N(Cc3ccc(F)cc3)C2=O)cc1
COc1ccccc1CNC(=O)C1CCN(S(=O)(=O)c2ccc3c(c2)OCCO3)CC1
CCN(CC)CCNCC(=O)Nc1ccc(Oc2ccccc2)cc1
CCCOc1ccc(CNC(=O)C2CCN(c3nn4c(=O)cc(C)nc4s3)CC2)cc1
CC1CCC(NC(=O)CN(C)S(=O)(=O)c2ccc3c(c2)c(=O)n(C)c(=O)n3C)CC1 (configuration not stated)
O=C(NCC(=O)N1CCN(c2ncc(C(F)(F)F)cc2Cl)CC1)c1ccc(Br)o1
O=C(O)c1ccc2c(c1)C(=O)N(NC(=O)c1ccc(O)cc1)C2=O
CCn1c(SCC(=O)NC2CC2)nnc1-c1ccccc1OC

Source: PubChem BioAssay AID588676 (Johns Hopkins Ion Channel Center, 2011)
